# TDP1 cell noCPT: qHTS for Inhibitors of human tyrosyl-DNA phosphodiesterase 1 (TDP1): qHTS in cells in absence of CPT. DT40 Tdp1-/- hTDP1 cells, no CPT, ATP luminescence, 48 h. Potency, µM (series often up to 46.2 µM), without a hit: top-dose activity change, negative = growth inhibition, actives largely listed as inhibitors. 420,000 tested, 15% active. AID 686978, 2013; further: potency means the concentration at half of the fitted maximal effect; nearly all actives have a fitted effect of over 55% in size
#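 Luminescent ATP content (CellTiter-Glo) served as the growth readout. Knockout chicken DT40 cells expressing human TDP1 were exposed to compounds without camptothecin for a minimum 48 hr at 37 °C.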
# HT1080 IDH1KD tx: kills HT-1080 cells with IDH1 knockdown; HT-1080 IDH1 knockdown viability, ATP luminescence, 48 h; AID 686971; Potency, µM (doses to about 46.1 µM), inactives show at the top dose activity, negative = toxicity, usual class: cytotoxic; 360,000 tested, 2% active;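 further: potency means the concentration at half of the fitted maximal effect; 0% = DMSO wells and -100% = cell-free medium wells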
#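 Luminescent ATP read-out (CellTiter-Glo, 10 min at room temperature) after 48 h compound exposure at 37 °C gave viability of IDH1-knockdown HT-1080 cells. Activity was normalised to DMSO and cell-free wells, then fitted as concentration-response curves.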
# DT40 TDP1 CPT: growth inhibition of DT40 Tdp1-/-;hTDP1 cells with camptothecin (screen for TDP1 inhibitors) | chicken DT40 Tdp1-/-;hTDP1 cells + 20 nM CPT, ATP luminescence, 48 h | Potency, µM (highest dose often 46.2 µM), for the others: at the highest dose activity change, negative = growth inhibition, usual class: inhibitors | 420,000 tested, 12% active | AID 686979; further: potency means the concentration at half of the fitted maximal effect; nearly all actives have a fitted effect of over 55% in size
#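 Chicken DT40 Tdp1-/- cells complemented with human TDP1, 400 cells/well, exposed to compounds plus 20 nM camptothecin for at least 48 h at 37 C; viability read as ATP content by CellTiter-Glo luminescence.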
# IL-1B inflam inh: inhibitors of inflammasome signaling (IL-1 beta secretion); THP-1 LPS/ATP IL-1B secretion, AlphaLISA, 16 h; hits give low values; activity change, % at 57.5 µM; 360,000 tested, 4.7% active; AID 743279; in the data active means activity change below about -50%; inconclusive means mostly about -30% to -49%
#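 THP-1 cells pretreated 1 hr with compounds (up to 57.5 uM final), then stimulated with LPS (250 ng/mL final) plus ATP (1.25 mM final); secreted IL-1B measured by AlphaLISA after 16 hr, decreased signal indicating inhibition.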
# HT1080NT lethal: kills 2HG-producing HT-1080-NT fibrosarcoma cells; Potency, µM (series often up to 46.1 µM), for the others: top-dose activity, negative = less viability, actives largely listed as cytotoxic; AID 686970; HT-1080-NT fibrosarcoma viability, CellTiter-Glo ATP luminescence, 48 h; 360,000 tested, 1.6% active;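 further: NT is the 2HG producing partner of a matched IDH1 knockdown line; potency means the concentration at half of the fitted maximal effect; 0% = DMSO-treated cells and -100% = media-only wells without cells; nearly all actives have a fitted effect of over 55% in size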
#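 Viability by CellTiter-Glo luminescence after 48 h compound exposure at 37C of HT-1080-NT cells (750/well, RPMI, 5% FBS). % activity scaled between DMSO wells and medium-only wells, then curve-fitted and categorized by curve class.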
# ALOX12 inh: blocks human arachidonate 12S-lipoxygenase. Potency, µM (titrated, usually from 108 µM), for the others: at the highest dose activity change, negative = inhibition, most hits filed as inhibitors. 580,000 tested, 1.1% active. P18054. purified 12hLO, xylenol orange hydroperoxide absorbance; further: potency means the concentration at half of the fitted maximal effect
# Target sequence (P18054 whole entry, looked up): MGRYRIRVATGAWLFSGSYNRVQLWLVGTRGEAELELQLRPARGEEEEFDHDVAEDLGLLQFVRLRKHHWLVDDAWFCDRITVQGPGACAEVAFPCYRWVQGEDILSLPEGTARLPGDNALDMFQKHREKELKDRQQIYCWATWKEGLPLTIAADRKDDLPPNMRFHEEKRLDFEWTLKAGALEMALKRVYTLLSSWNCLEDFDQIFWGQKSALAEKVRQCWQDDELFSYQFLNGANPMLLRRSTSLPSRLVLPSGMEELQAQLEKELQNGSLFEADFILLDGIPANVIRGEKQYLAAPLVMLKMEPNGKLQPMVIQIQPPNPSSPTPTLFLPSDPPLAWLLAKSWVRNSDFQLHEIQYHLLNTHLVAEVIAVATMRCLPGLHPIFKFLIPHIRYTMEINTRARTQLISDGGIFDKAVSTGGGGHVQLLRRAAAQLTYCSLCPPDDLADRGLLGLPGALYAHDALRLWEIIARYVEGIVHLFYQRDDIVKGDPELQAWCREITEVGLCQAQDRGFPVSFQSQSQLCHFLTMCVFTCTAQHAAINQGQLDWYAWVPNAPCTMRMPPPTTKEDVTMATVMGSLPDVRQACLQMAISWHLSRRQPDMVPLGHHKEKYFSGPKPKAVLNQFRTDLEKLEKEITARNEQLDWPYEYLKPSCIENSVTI
#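 Purified human 12hLO at 150 nM in 25 mM Hepes, 0.01% Triton X-100, pH 7.0, preincubated 15 min at room temperature with compound. Reaction started with 40 uM arachidonic acid, 30 min at room temperature. Hydroperoxide measured by Fe-xylenol orange, 573/405 nm absorbance ratio.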
# * marks the source's active call; other numbers are inactive results; ? = inconclusive; nt = no result given; ! = not active in a repeat; [ ] = another dose, or the depositor's remark. The sample as a whole holds a higher share of hits than the screen did. Unless noted, the call rests on the fitted dose curve; in most records, active means well fitted curve in the direction sought with a large enough effect; inconclusive means small, poorly fitted or top-dose-only effect, or another doubt; inactive means no such curve, though single readings can be large; an effect the other way counts as inactive or inconclusive. Unless noted, on the % scale 0 is the no-effect control and ±100 the full control effect.
SMILES,TDP1 cell noCPT,HT1080 IDH1KD tx,DT40 TDP1 CPT,IL-1B inflam inh,HT1080NT lethal,ALOX12 inh
C#CCN1C(=O)C(O)(CC(=O)/C=C/c2ccco2)c2ccccc21 (stereo not given),3.7µM*,-8%,5.8µM*,6,-2%,?
O=C1C=CC(=C(c2ccc(O)cc2)c2ccc(O)cc2)C=C1,2.3µM*,12µM*,9.2µM*,-100*,9.2µM*,?
O=c1[nH]ncc2c3ccccc3n(Cc3ccccc3F)c12,?,-23%,0%,30,-15%,0%
Cc1nn(Cc2ccccc2Cl)c(C)c1NC(=O)C1C2CCC(O2)C1C(=O)O (stereo not given),?,0%,-18%,35,-2%,-11%
COc1ccc(Cl)cc1NC(=O)Nc1ccc(Br)cn1,?,18µM*,?,30,?,-1%
Cc1ccc(NCc2nnc(SCC(=O)Nc3ncc(C)s3)n2CC2CCCO2)c(C)c1 (stereo not given),?,-6%,-8%,-10,-10%,7%
CN(CCC1(O)CCCC1)C(=O)C1CCC(=O)N(Cc2ccccc2F)C1 (stereo not given),nt,nt,nt,nt,nt,-6%
Cc1cnc(CNc2nc(-c3ccoc3)nc3ccccc23)cn1,?,nt,13%,nt,nt,-9%
Cc1cccc(NC(=O)CC2SC(=O)N(c3ccccc3)C2=O)c1 (stereo not given),5.2µM*,10%,4.6µM*,8,3%,?
CC(=O)Nc1nc2ccc(CCC(=O)NCc3ccc(Cl)cc3)cc2s1,nt,nt,nt,nt,nt,3%
CC(Oc1ccccc1)c1ccnc(N)n1 (stereo not given),-1%,1%,0%,-7,6%,7%
CCC[C@@H]1C[C@@]1(CCC)[C@@H](NP(=O)(c1ccccc1)c1ccccc1)c1ccc(C(=O)OC)cc1,16µM*,-5%,?,-3,-3%,-29%
CCCCn1nnnc1C(c1ccccc1)N1CCN(c2cccc(C(F)(F)F)n2)CC1 (stereo not given),?,-7%,?,-7,-9%,9%
CCOC(=O)c1sc(N)c(C(=O)Nc2ccccc2OC)c1C,2.9µM*,7.3µM*,2.9µM*,15,?,?
COc1ccc([C@@H]2[C@@H]3C(=O)N(C(C)(C)C)C(=O)[C@@H]3[C@]3(CC(C)C)C(=O)N(c4ccc(C(F)(F)F)cc4)C(=O)N23)cc1,?,4%,-28%,8,8%,-1%
CCOc1ccc(/C=N/Nc2cc(N3CCOCC3)ncn2)c(O)c1,5.8µM*,2.3µM*,5.8µM*,99,?,1%
Cc1ccc(C)c(NS(=O)(=O)c2ccc3c4c(cccc24)C(=O)N3)c1,15µM*,nt,?,nt,nt,?
CCOC(=O)c1[nH]cnc1C(=O)Nc1ccccn1,-6%,23%,-14%,-64*,-14%,3%
Cc1ccc(NS(=O)(=O)c2ccc3c(c2)NC(=O)CCS3)c(Br)c1,-18%,-26%,?,64,-29%,?
CC(C)Cc1ccc(C(C)C(=O)OCC(=O)c2c[nH]c3ccccc23)cc1 (stereo not given),13µM*,?,10µM*,-24,?,2%
Cc1c(C(=O)Nc2cnccn2)oc2ccccc12,?,?,12µM*,32,-29%,18%
CCCCCCCCCCCCCCCC(O)C[N+](C)(C)CCO (stereo not given),3.3µM*,-2%,5.2µM*,-76*,7%,16µM*
O=c1[nH]c(N2CCOCC2)nc2c1CCN(Cc1cc(Cl)ccc1F)CC2,nt,nt,nt,nt,nt,33%
O=C(Cc1cccc(Cl)c1)N1CCc2c(n(Cc3ccccc3)n(-c3ccccc3)c2=O)C1,nt,nt,nt,nt,nt,3%
S=C1NC2(CCCC2)N=C1c1ccc(Cl)cc1,nt,nt,nt,nt,nt,0%
SMILES,TDP1 cell noCPT,HT1080 IDH1KD tx,DT40 TDP1 CPT,IL-1B inflam inh,HT1080NT lethal,ALOX12 inh
COc1ccc2cc1Nc1ccc(cc1)C[C@H](NCc1ccc(C)o1)C(=O)N(C)[C@@H](C(=O)NCc1ccccc1)C2,nt,nt,nt,nt,nt,-15%
Cc1ccccc1NC(=O)Cn1c(C)cc(=O)n2nc(-c3cccs3)nc12,nt,nt,nt,nt,nt,3%
O=C(/C=C/c1ccc(Cl)cc1)c1ccc(Oc2ccccc2)cc1,nt,nt,nt,nt,nt,7%
COc1ccc(Oc2ncc3nc(C)c(=O)n(Cc4ccc(F)cc4)c3n2)cc1,21µM*,nt,?,nt,nt,?
Nc1ccccc1C(=O)NNC1=C(C(=O)C(F)(F)F)CCC1,4.1µM*,?,4.1µM*,6,-21%,5%
CN(C)CCNC(=O)c1cccc(-c2cnc3c(NC=O)cc(-c4ccc(C(=O)N5CCOCC5)cc4)cn23)c1,12%,1%,-1%,-5,17%,11%
CC(C)Oc1ccc(CN2CCC2(C)C(=O)Nc2cnc3ccccc3c2)cc1 (stereo not given),?,-24%,18µM*,-15,-19%,-1%
COc1cccc(-c2cn3c(n2)sc2cc(C(=O)NCc4cccs4)ccc23)c1,6.5µM*,nt,13µM*,nt,nt,?
COc1ccc(CCNC(=O)c2cc(-c3ccccc3OC)on2)cc1OC,21µM*,1%,?,?,7%,7%
O=c1[nH]c(-c2ccccn2)cc2ccccc12,-21%,-27%,-28%,-56*,-10%,-10%
CC(Oc1ccc2ccc(=O)oc2c1)C(=O)NCCc1ccc(S(N)(=O)=O)cc1 (stereo not given),nt,nt,nt,nt,nt,7%
O=C(CSc1nc(-c2cccs2)cc(C(F)(F)F)n1)Nc1ccccc1Cl,18µM*,nt,?,nt,nt,-24%
COc1ccc(Cl)cc1Cn1c(C)c(C(=O)NCc2ccc3c(c2)OCCO3)sc1=O,18µM*,-4%,?,-9,-5%,2%
CN(CC1CCCO1)S(=O)(=O)c1ccc(C(=O)Nc2nnc(-c3ccccc3)o2)cc1 (stereo not given),8.2µM*,?,18µM*,100,?,-1%
CC(OC(=O)c1ccc2c(c1)NC(=O)CS2)C(=O)N1CC(=O)Nc2ccccc21 (stereo not given),nt,nt,nt,nt,nt,10%
COc1ccc(CNC2CCCc3ccccc32)cc1OC (stereo not given),18µM*,0%,?,-8,-22%,-11%
O=[N+]([O-])c1ccc(Cl)c(/C=N/N2CCN(Cc3ccccc3Cl)CC2)c1,21µM*,0%,?,-7,1%,0%
Cc1cccn2c(=O)c(C(=O)NCCc3ccccc3)c(O)nc12,?,nt,16µM*,nt,nt,-17%
Cc1ccccc1-c1nc(CN2CCCC2c2ccc(F)cc2)c(C)o1 (stereo not given),16µM*,2%,21µM*,19,-6%,-9%
CCN1C(=O)CCN(C(=O)NCc2ccc(C)cc2)CC12CCOCC2,nt,nt,nt,nt,nt,22%
CC(=O)NC1CCCc2c1[nH]c1ccc(Cl)cc21 (stereo not given),nt,nt,nt,nt,nt,7%
O=C1C2C3C=CC(C2C(=O)N1CCO)C1C(=O)N(CCO)C(=O)C31 (stereo not given),-9%,-1%,-11%,1,-7%,20%

# Screening data (PubChem)
